Laboratory results published in PubChem BioAssay AID1671202 (University of Kansas High Throughput Screening Laboratory, 2021).
Several values for one entry are separate records, joined by “and”; a condition that tells them apart may be missing. Equal values may be shown once. In all, about 190,000 compounds went through this assay and about 6,900 (3.6%) were called active. The sample holds actives, similar compounds and a random draw of the others, so the mix is not that of the screen. No stated cut-off is given here; in the data, active means inhibition above about 50%; inactive means the rest.

The molecules below were run against Huntingtin (Homo sapiens) (UniProt P42858) (assay: mutant huntingtin-calmodulin interaction inhibitors – biochemical, AlphaScreen, primary screen (AID 1671202;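 further: 0% = both proteins with DMSO and 100% = one protein alone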)). Details: AlphaScreen His-mHTT/GST-CaM binding, luminescence; at 15 µM, stronger effect = higher value.
Chain of Huntingtin (Homo sapiens) (P42858 whole entry, looked up, stated change not applied): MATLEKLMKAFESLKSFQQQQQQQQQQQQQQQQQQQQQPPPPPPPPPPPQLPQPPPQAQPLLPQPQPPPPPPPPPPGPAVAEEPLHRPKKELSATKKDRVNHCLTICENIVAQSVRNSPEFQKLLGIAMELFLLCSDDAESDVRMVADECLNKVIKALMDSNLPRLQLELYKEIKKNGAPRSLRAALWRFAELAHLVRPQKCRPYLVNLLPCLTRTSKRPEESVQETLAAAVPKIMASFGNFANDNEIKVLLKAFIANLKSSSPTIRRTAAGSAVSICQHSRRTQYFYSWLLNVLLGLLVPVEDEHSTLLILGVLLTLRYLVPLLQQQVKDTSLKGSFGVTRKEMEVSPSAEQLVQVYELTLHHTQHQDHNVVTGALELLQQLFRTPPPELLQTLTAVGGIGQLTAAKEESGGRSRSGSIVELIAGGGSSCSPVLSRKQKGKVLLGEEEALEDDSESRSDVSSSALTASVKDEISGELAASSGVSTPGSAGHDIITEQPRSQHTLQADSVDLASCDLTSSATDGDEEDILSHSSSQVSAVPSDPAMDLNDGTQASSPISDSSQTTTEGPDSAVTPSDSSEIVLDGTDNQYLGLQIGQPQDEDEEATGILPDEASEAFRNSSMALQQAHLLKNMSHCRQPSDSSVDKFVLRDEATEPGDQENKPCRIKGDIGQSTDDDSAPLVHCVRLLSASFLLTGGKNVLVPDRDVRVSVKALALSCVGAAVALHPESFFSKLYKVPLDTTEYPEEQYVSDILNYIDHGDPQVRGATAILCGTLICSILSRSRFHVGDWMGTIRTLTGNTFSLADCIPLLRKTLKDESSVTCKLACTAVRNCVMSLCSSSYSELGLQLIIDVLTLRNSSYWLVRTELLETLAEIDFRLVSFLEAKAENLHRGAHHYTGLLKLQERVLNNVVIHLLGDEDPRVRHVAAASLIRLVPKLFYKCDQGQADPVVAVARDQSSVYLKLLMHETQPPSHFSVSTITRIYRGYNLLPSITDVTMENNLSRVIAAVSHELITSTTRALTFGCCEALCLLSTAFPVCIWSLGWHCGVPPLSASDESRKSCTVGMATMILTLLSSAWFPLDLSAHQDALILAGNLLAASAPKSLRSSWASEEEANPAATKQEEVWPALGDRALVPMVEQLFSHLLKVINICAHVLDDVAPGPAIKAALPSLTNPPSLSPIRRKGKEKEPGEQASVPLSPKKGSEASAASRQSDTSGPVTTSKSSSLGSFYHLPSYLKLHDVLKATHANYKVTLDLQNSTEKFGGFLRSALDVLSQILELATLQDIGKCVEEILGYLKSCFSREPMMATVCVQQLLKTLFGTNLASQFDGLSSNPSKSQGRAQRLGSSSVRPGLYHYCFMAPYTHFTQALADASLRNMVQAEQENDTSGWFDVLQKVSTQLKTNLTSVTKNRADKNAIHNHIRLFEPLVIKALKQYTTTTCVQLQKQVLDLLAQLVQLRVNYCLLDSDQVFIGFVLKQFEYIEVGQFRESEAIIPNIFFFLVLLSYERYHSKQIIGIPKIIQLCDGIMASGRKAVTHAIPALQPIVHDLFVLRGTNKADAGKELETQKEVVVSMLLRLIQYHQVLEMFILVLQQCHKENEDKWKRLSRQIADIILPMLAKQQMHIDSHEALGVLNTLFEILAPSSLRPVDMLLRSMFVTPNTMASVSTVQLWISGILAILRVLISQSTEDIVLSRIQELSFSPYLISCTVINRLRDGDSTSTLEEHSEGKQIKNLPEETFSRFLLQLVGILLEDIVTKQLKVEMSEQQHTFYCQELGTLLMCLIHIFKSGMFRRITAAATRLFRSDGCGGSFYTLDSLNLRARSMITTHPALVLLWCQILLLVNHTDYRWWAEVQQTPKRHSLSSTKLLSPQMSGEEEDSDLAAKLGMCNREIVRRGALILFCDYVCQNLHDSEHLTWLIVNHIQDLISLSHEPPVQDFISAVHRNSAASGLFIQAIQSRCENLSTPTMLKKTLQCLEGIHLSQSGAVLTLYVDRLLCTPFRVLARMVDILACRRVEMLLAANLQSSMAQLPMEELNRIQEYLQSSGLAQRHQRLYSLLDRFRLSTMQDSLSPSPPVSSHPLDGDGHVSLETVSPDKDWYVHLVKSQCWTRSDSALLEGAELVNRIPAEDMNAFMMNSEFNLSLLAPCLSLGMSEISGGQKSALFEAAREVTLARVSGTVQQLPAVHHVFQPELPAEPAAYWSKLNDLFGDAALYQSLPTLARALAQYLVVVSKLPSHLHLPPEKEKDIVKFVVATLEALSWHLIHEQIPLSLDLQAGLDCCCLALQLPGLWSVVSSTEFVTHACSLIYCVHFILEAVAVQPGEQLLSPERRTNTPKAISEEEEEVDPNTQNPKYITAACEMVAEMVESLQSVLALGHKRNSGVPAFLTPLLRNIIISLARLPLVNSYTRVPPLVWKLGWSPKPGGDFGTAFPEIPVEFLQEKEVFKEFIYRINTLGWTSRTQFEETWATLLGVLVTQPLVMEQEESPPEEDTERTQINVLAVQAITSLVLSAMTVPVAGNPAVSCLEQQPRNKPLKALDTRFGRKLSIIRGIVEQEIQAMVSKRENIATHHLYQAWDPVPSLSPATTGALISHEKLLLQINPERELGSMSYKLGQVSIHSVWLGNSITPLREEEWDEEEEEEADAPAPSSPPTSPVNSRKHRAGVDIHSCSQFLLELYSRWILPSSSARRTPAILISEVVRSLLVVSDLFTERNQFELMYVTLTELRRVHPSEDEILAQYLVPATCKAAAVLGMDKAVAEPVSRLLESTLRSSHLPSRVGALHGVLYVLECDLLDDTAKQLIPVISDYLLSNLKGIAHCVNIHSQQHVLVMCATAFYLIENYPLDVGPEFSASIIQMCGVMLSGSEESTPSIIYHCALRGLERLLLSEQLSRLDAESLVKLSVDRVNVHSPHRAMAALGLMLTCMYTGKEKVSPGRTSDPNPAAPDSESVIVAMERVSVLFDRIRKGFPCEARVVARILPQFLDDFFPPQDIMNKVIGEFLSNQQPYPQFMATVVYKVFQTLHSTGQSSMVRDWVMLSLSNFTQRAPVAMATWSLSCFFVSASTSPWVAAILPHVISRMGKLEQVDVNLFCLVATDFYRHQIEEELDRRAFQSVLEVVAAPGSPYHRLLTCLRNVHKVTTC

Row | Compound | inhibition
1 | Cc1cc(Cl)ccc1NC(=O)C(C)N(c1ccccc1)S(C)(=O)=O (configuration not stated) | -1.9% (inactive)
2 | COc1ccc(CC(=O)Nc2nnc(C3CC(=O)N(c4ccc(Cl)cc4)C3)o2)cc1 (configuration not stated) | 22.1% (inactive)
3 | CCCC(=O)N1CCc2c(c(C(=O)NCc3cccc(C)c3)nn2C)C1 | 35.7% (inactive)
4 | O=C(NCc1cccnc1)c1cnn2c1NC(c1cccs1)CC2C(F)(F)F (configuration not stated) | 4.91% (inactive)
5 | O=C(Cc1nc(-c2ccccn2)n[nH]1)NC1CCCCCC1 | 98% (active)
6 | CCc1ccc(CNC(=O)C2CC(=O)N(c3ccc4c(c3)CCN4C(C)=O)C2)cc1 (configuration not stated) | -4.01% (inactive)
7 | O=C1OC(c2ccco2)=N/C1=C/c1ccc2c(c1)OCO2 | 29% (inactive)
8 | COc1ccc(S(=O)(=O)NCCc2ccccc2)c(C)c1C | -7.6% (inactive)
9 | Cc1cc(C(=O)N2CC(C(=O)Nc3cccc(NS(C)(=O)=O)c3)C2)no1 | -19.8% (inactive)
10 | COc1ccc2cc(-c3nnc(NC4CCCCC4)s3)c(=O)oc2c1 | -11% (inactive)
11 | COc1ccc(CN2CCc3nc(N4CCCC4)ncc3C2)cc1OC | 42.3% (inactive)
12 | O=C(CSc1nnc(NC(=O)c2ccccc2F)s1)Nc1ccc(Br)cc1 | 1.2% (inactive)
13 | Oc1ccc(Cl)cc1C1CC(c2ccccc2)=NC2(CCNCC2)N1 (configuration not stated) | 7.96% (inactive)
14 | Clc1ccc(Cl)c(-c2ccc(CNC3CC3)o2)c1 | -25.6% (inactive)
15 | CC(=O)NC(c1ccccc1)c1ccc2cccnc2c1O (configuration not stated) | 100% (active)
16 | Cc1ccc(Cl)cc1N1CCN(C(=O)Cn2nc(C(F)(F)F)c(Br)c2C)CC1 | -5% (inactive)
17 | NNc1nc2sc3c(c2c(=O)n1Cc1ccccc1)CCCC3 | 79.8% (active)
18 | CC1CCCC(Nc2ccc(N3C(=O)CCCC3=O)cc2[N+](=O)[O-])C1C (configuration not stated) | 48% (inactive)
19 | O=C(NCc1ccccc1)c1ccccn1 | -4.7% (inactive)
20 | CCCNC(=O)c1nn2c(c1Cl)NC(c1ccc(Cl)cc1)CC2C(F)(F)F (configuration not stated) | 9% (inactive)
21 | COc1ccc(CC(=O)NC(c2ccccc2)c2ccccc2)cc1OC | 53.3% (active)
22 | CCCN1CCN(c2ncnc3c2nc2n3CCCC2)CC1 | -1.5% (inactive)
23 | CCn1cnnc1C1CCCCN1C(=O)c1cnccn1 (configuration not stated) | 0.74% (inactive)

Row | Compound | inhibition
24 | Cc1ccc2[nH]cc(CCN3CC(C(=O)Nc4ccc(Br)cc4)CC3=O)c2c1 (configuration not stated) | 53.5% (active)
25 | Cc1nnc(NC(=O)CSc2nc(C(C)C)ccc2C#N)s1 | -5% (inactive)
26 | O=C(Nc1cccc(Cl)c1)C1CCN(c2nccn3nc(-c4ccccc4)cc23)CC1 | 4.34% (inactive)
27 | N#CC1=C(N)C(C#N)(C#N)C(c2ccc(C3C4CCCC=C4C(C#N)=C(N)C3(C#N)C#N)cc2)C2CCCC=C12 (configuration not stated) | 81.2% (active)
28 | COc1ccc(-c2coc3c4c(ccc3c2=O)OCN(CC(C)C)C4)cc1 | -3.5% (inactive)
29 | CCOc1ccc2nc(NC(=O)c3ccc(OC)cc3)sc2c1 | -5% (inactive)
30 | O=C(c1cn2cc(-c3ccc(F)c(Cl)c3)ccc2n1)N1CCOCC1 | 16.9% (inactive)
31 | Cc1ccc(C(=O)N2CCC(CCNS(=O)(=O)Cc3ccccc3)CC2)cc1 | 44.2% (inactive)
32 | CN(C)c1ccc(Nc2nc(-c3ccc(Cl)cc3)cs2)cc1 | 57.2% (active)
33 | CCOCCCNC(=O)N1CCC2(CC1)Nc1cc(F)ccc1-n1cccc12 | 64.6% (active)
34 | CCc1ccc(OCC(O)CN2CCN(c3ccc(F)cc3)CC2)cc1 (configuration not stated) | 15.9% (inactive)
35 | CC(C)C1(CCN(Cc2ccc3c(c2)OCO3)C(=O)c2ccco2)CCOC(C)(C)C1 (configuration not stated) | -2.26% (inactive)
36 | O=C(/C(=C1\Nc2ccc([N+](=O)[O-])cc2N1)[N+](=O)[O-])N1CCCCC1 | 8% (inactive)
37 | N#Cc1ccc(C2Oc3ccccc3C3CC(c4ccccc4)=NN32)cc1 (configuration not stated) | 14% (inactive) and 1.44% (inactive)
38 | O=C(Cc1ccc(F)cc1)NC1CCCC1 | -1.1% (inactive)
39 | COc1cc(NCCCCN2C(=O)c3ccccc3C2=O)c2nccc(C)c2c1 | 4% (inactive)
40 | Cc1ccc(CNC(=O)C2(C)CCCN(S(=O)(=O)c3cc(C)c(C)cc3C)C2)cc1 (configuration not stated) | 52.3% (active)
41 | Cn1nccc1C(=O)N1CCC(c2nncn2-c2ccccc2)CC1 | -1.38% (inactive)
42 | Cc1ccc2c(c1)C(=O)N1CCCCC1C(=O)N2CC(=O)NCCN1CCCCCC1 (configuration not stated) | 75% (active)
43 | Cn1c(=O)c2c(-c3ccccc3)n(-c3cccc([N+](=O)[O-])c3)cc2n(C)c1=O | 38% (inactive)
44 | CC1(C)CC(=O)c2sc(NC(=O)C(C)(C)Oc3ccc(Cl)cc3)nc2C1 | -1% (inactive)
45 | COc1ccc(-c2csc(Nc3ccc(O)cc3)n2)cc1 | 61.1% (active)
46 | Cc1nn2c(=O)/c(=C/c3ccc(-c4ccc(F)cc4)o3)sc2nc1=O | -2% (inactive)

Row | Compound | inhibition
47 | CS(=O)(=O)N1CCc2cc(NC(=O)Nc3cccc(C(F)(F)F)c3)ccc21 | 16.1% (inactive)
48 | COc1ccccc1CNC(=O)C1CCN(c2cncnc2N2CCN(C)CC2)CC1 | 5.19% (inactive)
49 | O=[N+]([O-])c1cccc(C=Nc2ccc3nc(-c4cccc(F)c4)oc3c2)c1O | 1% (inactive)
50 | COC(=O)c1ccccc1NC(=O)N1CCc2[nH]cnc2C1c1ccncc1 (configuration not stated) | 7.22% (inactive)
51 | COc1ccc(C)cc1NC(=O)N1CC2CC(NC(=O)c3cccs3)C1C2 (configuration not stated) | 3.7% (inactive)
52 | CC(=O)c1ccc(OCC(O)CNC2CCCC2)cc1 (configuration not stated) | -0.4% (inactive)
53 | COc1ccc(C(=O)C=Cc2ccc(C)cc2)c(OC(=O)c2ccco2)c1 | 17% (inactive)
54 | CCn1c(=NC(=O)c2ccc(S(=O)(=O)N(C)C)cc2)sc2cc(F)ccc21 | 3% (inactive)
55 | Cc1cc(C(=O)N2CC(C(=O)N3CCN(c4ccc(Cl)c(Cl)c4)CC3)C2)no1 | 66.7% (active)
56 | Cc1ccc(S(=O)(=O)N2CCC(=O)N([C@H](COCc3ccccc3)Cc3ccccc3)CC2)cc1 | -1.2% (inactive) and -4% (inactive)
57 | COc1cccc(-c2noc(C3CCCN3C(=O)Nc3ccc4c(c3)OCCO4)n2)c1 (configuration not stated) | 13.9% (inactive)
58 | CCC(c1ccccc1)c1nc(-c2ccc3nnn(C)c3c2)no1 (configuration not stated) | -20.7% (inactive)
59 | CC(C)N1C(=O)C(C)N(C(=O)NCc2ccc(F)cc2)c2cccnc21 (configuration not stated) | 10.9% (inactive)
60 | Cc1ccc(NC(=O)CSc2cccc3cccnc23)c(C)c1 | 86% (active)
61 | O=C(O)CCCCCNS(=O)(=O)c1cccc(C(F)(F)F)c1 | -2% (inactive)
62 | N#Cc1ccc(C(=O)N2CCC(COc3ccc(C(=O)N4CCCC4)cc3)CC2)cc1 | 3.57% (inactive)
63 | CC(C)Nc1nc(-c2ccccc2O)nc2ccccc12 | -13.2% (inactive)
64 | N#Cc1sc2nc(-c3cccs3)ccc2c1N | 5% (inactive) and -18.7% (inactive)
65 | Cc1cccc2nnc(N3CCC(C(=O)N4CCOCC4)CC3)n12 | 1.65% (inactive)
66 | CC1C(=O)N(Cc2cn(Cc3ccco3)nn2)CCS(=O)(=O)N1Cc1ccc(-c2cccc(CO)c2)cc1 (configuration not stated) | 30% (inactive)
67 | CCOC(=O)C1CCc2sc(NC(=O)C3COCC(=O)N3Cc3ccccc3)nc21 (configuration not stated) | 64.1% (active)
68 | O=C(Nc1ccccc1F)C1CC(=O)N(CCc2c[nH]c3ccc(F)cc23)C1 (configuration not stated) | 9.18% (inactive)
69 | O=C(CC1CCCCC1)N1CCC(COc2ccc(C(=O)N3CCCCC3)cc2)CC1 | -1.76% (inactive)

Row | Compound | inhibition
70 | Cc1ccc(NC(=O)CN2CCN(c3ccccn3)CC2)cc1F | 2% (inactive)
71 | Cc1ccc(C(=O)COc2ccccc2Cl)cc1C | -114% (inactive)
72 | CC1(C)CC(=O)C2=C(C1)NC1=C(C(=O)c3ccccc31)C2c1ccc(OCc2ccccc2)cc1 (configuration not stated) | 100% (active)
73 | Cc1ccc(NC2CC(=O)N(c3cccc(Cl)c3)C2=O)cc1 (configuration not stated) | -2% (inactive)
74 | COc1ccc2nc3sc(C(=O)N(C)c4cccc(C)c4)cc3cc2c1 | 5% (inactive)
75 | O=C(Nc1nncs1)c1ccc2nc(-c3ccco3)c(-c3ccco3)nc2c1 | 99.4% (active)
76 | COc1cc2c(cc1OC)C(COc1ccc(F)cc1)N(C(=O)c1ccccc1F)CC2 (configuration not stated) | 67% (active)
77 | Cc1ccc(F)cc1NS(=O)(=O)c1cccc2cccnc12 | 2% (inactive)
78 | CCCCOc1ccc(/C=C(\C#N)c2nc3ccccc3[nH]2)cc1 | -1% (inactive)
79 | Cc1ccc2[nH]cc(CCN3CC(C(=O)Nc4cccc(Br)c4)CC3=O)c2c1 (configuration not stated) | 39.7% (inactive)
80 | O=C(c1ccc2c(c1)OCO2)N1CCC(n2nc(-c3ccsc3)ccc2=O)CC1 | 98% (active)
81 | O=C(NC1CC2CC1N(C(=O)NCCc1ccccc1)C2)c1cccnc1 (configuration not stated) | 0.1% (inactive)
82 | COc1cccc(CCC(=O)N2CCCN(c3ncccc3-c3nc(C4CC4)no3)CC2)c1 | -31.2% (inactive)
83 | O=C(Cc1cccnc1)N1CCCC(c2nc(-c3ccccc3)n[nH]2)C1 (configuration not stated) | -0.1% (inactive)
84 | O=S1(=O)c2cccc3cccc(c23)N1Cc1cccc(F)c1 | -24.4% (inactive)
85 | Cn1nc(COc2ccccc2)c2c1CCN(C(=O)c1ccoc1)C2 | 3.9% (inactive)
86 | CC(C)NC(=O)c1ccc(C(=O)NC(C)C)nc1 | 0.9% (inactive)
87 | COc1cc(OC)c(OC)cc1/C=C1N=C(/C=C/c2ccccc2)OC/1=O | -2% (inactive)
88 | COc1ccc(C(=O)COc2ccc3c(c2)OC(=Cc2cc(OC)c(OC)c(OC)c2)C3=O)cc1 | 2.6% (inactive)
89 | c1cc(N2CCCCCC2)ncc1-c1noc(CN2CCCC2)n1 | 15.8% (inactive)
90 | CCN1/C(=C2\N=C(c3ccccc3)OC2=O)C=Cc2ccccc21 | 39% (inactive)
91 | O=C(c1ccccn1)N1CCC2(C1)NCc1ccccc1NC2=NCc1ccccc1 (configuration not stated) | 12.6% (inactive)
92 | COc1ccc(N2C(=O)C3CCCN3C2c2cc(OC)c(OC)cc2OC)cc1 (configuration not stated) | -4.26% (inactive)
